An excerpt weighted towards active compounds, which were near 3.5% of everything screened.
Pf apPOL inh – Pf-apPOL inhibitors, biochemical, fluorescence | Plasmodium falciparum apicoplast DNA polymerase (apPOL) | Recombinant Pf-apPOL, molecular beacon fluorescence, 1.5 h | inhibition, % at 10 µM | 210,000 compounds, 0.25% hits | AID 1794808, 2022
mHTT CaM bind – mutant huntingtin-calmodulin interaction inhibitors – biochemical, AlphaScreen, primary screen; P42858; AlphaScreen His-mHTT/GST-CaM binding, luminescence; inhibition, % at 15 µM; 190,000 compounds, 3.6% hits; AID 1671202, 2021;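 further: 0% = both proteins with DMSO and 100% = one protein alone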
Numbers without * were called inactive. No stated cut-off is given here; in the data, active means inhibition above about 50%; inactive means the rest.

Results for Cc1ccc([C@H]2C[C@@H](O)[C@H](n3cc(C4CC4)nn3)CN2Cc2cccs2)cc1 ?
Pf apPOL inh: -1; mHTT CaM bind: -4

How did COc1cccc(C(=O)N2CCN=C2SCc2cccc(F)c2)c1OC do in these assays?
Pf apPOL inh: 59*; mHTT CaM bind: -20

How did Cc1cccc(/C=C2/N=C(c3ccccc3)OC2=O)c1 do in these assays?
Pf apPOL inh: 0; mHTT CaM bind: 25

How did CCCCS(=O)(=O)CC(O)CSc1nc(C)cc(C)c1C#N (stereo not drawn) do in these assays?
Pf apPOL inh: -1; mHTT CaM bind: -5

Results for COc1ccc(NC(=O)CSc2nc3[nH]ncc3c(=O)n2-c2ccc(Cl)cc2)c(OC)c1 ?
Pf apPOL inh: -5; mHTT CaM bind: 25

What do the screens show for `CCOc1ccc(N2COc3cc4c(cc3C2)OCO4)cc1`?
Pf apPOL inh: -14; mHTT CaM bind: 8

Results for CCCCN1C(=O)C(C)(C(=O)Nc2ccc(OC)c(Cl)c2)Oc2cccnc21 (stereo not drawn) ?
Pf apPOL inh: -2; mHTT CaM bind: -15

What do the screens show for `COc1cc(C(=O)NCc2ccc(F)cc2)cc(OC)c1OC`?
Pf apPOL inh: 2; mHTT CaM bind: -4

Results for O=C(O)CN1C(=O)C(=O)C(=C(O)c2ccc(Cl)cc2)C1c1ccccc1[N+](=O)[O-] (stereo not drawn) ?
Pf apPOL inh: -6; mHTT CaM bind: 6

Results for COC(=O)CNC(=O)N1CCC2(CC1)Nc1cc(F)ccc1-n1cccc12 ?
Pf apPOL inh: -5; mHTT CaM bind: 33

Results for O=c1c(N=Cc2ccccc2)cc2[nH]c3ccccc3c2n1-c1ccccc1 ?
Pf apPOL inh: -5; mHTT CaM bind: 99*

How did CCN1C(=O)/C(=c2/sc3nc4ccccc4n3c2=O)c2ccccc21 do in these assays?
Pf apPOL inh: 6; mHTT CaM bind: -3

How did Cc1ccc(CNC(=O)c2cc3n(n2)CCCN(Cc2cccc(C)c2)C3=O)cc1 do in these assays?
Pf apPOL inh: -2; mHTT CaM bind: -1

What do the screens show for `COc1cc(/C=C2\C(=O)NC(=O)N(c3ccc(Br)cc3)C2=O)cc([N+](=O)[O-])c1O`?
Pf apPOL inh: -8; mHTT CaM bind: 6

Results for COc1ccccc1NC(=O)CN(c1ccccc1C)S(=O)(=O)c1ccc(C)cc1 ?
Pf apPOL inh: -2; mHTT CaM bind: -1

How did CC(=O)NC(c1ccc(Cl)cc1)c1ccc2cccnc2c1O (stereo not drawn) do in these assays?
Pf apPOL inh: 0; mHTT CaM bind: 100*

What do the screens show for `CCN(CC)c1ccc(N)c(C)c1`?
Pf apPOL inh: -9; mHTT CaM bind: 58*

Results for COc1ccc(CCNC(=O)c2cccn3c(=O)c4sccc4nc23)cc1OC ?
Pf apPOL inh: -7; mHTT CaM bind: 5

How did Cc1ccc(C)c(CSc2nc(C3CCCCC3)c(C#N)c(=O)[nH]2)c1 do in these assays?
Pf apPOL inh: 73*

Results for CCCC(=O)NC(c1ccc(N(C)C)cc1)c1cc(Cl)c2cccnc2c1O (stereo not drawn) ?
Pf apPOL inh: -2; mHTT CaM bind: 43

What do the screens show for `CCOC(=O)N1CCc2c(sc(NC(=O)c3cc(C)on3)c2C(=O)OC)C1`?
Pf apPOL inh: -2; mHTT CaM bind: -12

What do the screens show for `O=[N+]([O-])c1ccccc1-c1nc(-c2ccncc2)no1`?
Pf apPOL inh: 11; mHTT CaM bind: 12

What do the screens show for `COc1cc(/C=C2\NC(=O)NC2=O)cc(Br)c1O`?
Pf apPOL inh: -4; mHTT CaM bind: 13

Results for CCC(=O)N1CCN(c2nc3c(s2)CC(C(=O)NCc2ccco2)CC3)CC1 (stereo not drawn) ?
Pf apPOL inh: -2; mHTT CaM bind: 20

Results for O=C(Nc1ccc(F)cc1F)N1CCC2(CC1)Nc1ccccc1-n1cccc12 ?
Pf apPOL inh: 7; mHTT CaM bind: 54*

How did COC(=O)c1ccc(C(=O)Nc2nnc(-c3ccn(C(C)C)n3)o2)cc1 do in these assays?
Pf apPOL inh: -3; mHTT CaM bind: 65*

How did O=C(COc1ccc(F)cc1)N1CCCC2(C1)Nc1ccccc1NC2=NC1CCCC1 (stereo not drawn) do in these assays?
Pf apPOL inh: -4; mHTT CaM bind: 86*

What do the screens show for `O=C(Nc1c2c(nn1-c1cccc(Cl)c1)CS(=O)(=O)C2)c1c(F)cccc1F`?
Pf apPOL inh: -2; mHTT CaM bind: 2

What do the screens show for `Oc1ccccc1N=Cc1c(Cl)cccc1Cl`?
Pf apPOL inh: -5; mHTT CaM bind: 12

How did O=C(Cc1nc(-c2ccccn2)n[nH]1)Nc1ccc(Cl)cc1 do in these assays?
Pf apPOL inh: -10; mHTT CaM bind: 68*

How did Cc1ccc(C)c(S(=O)(=O)N=C2C=C(Nc3ccccc3)C(=O)c3ccccc32)c1 do in these assays?
Pf apPOL inh: -3; mHTT CaM bind: 89*
